Compounds with a hit are over-represented: about 4.7% of the library has one in this group of screens.
D1 ag – Allosteric Agonists of the Human D1 Dopamine Receptor: qHTS; D(1A) dopamine receptor (Homo sapiens), P21728; activation, % at 2 µM; HEK293 T-REx D1 cells, calcium flux, agonist mode; hit rate 1% among 360,000; further: 0% is about no effect
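Agonism was scored from calcium flux recorded over 180 s (1 read/s) after pintool compound addition, following a 10-cycle baseline. Cells were inducible force-coupled HEK293 TREx D1, plated overnight at 30 C and loaded with no-wash calcium dye.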
D1 antagonist – Antagonist of Human D 1 Dopamine Receptor: qHTS. D(1A) dopamine receptor (Homo sapiens), P21728. AID 504652, 2011. activity change, negative = inhibition, % at 10 µM. hit rate 3.2% among 360,000. HEK293 TREx D1 cells, calcium flux, dopamine EC80; hits give low values; in the data active means activity change below about -30%; further: on the % scale 0 is the no-effect control and ±100 the full control effect
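Tetracycline-induced HEK293 Trex D1 cells, force-coupled to calcium, dye-loaded; compounds added and read 180 s, then EC80 dopamine added and calcium flux tracked kinetically another 180 s.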
D1 potentiator – Potentiators of Human D1 Dopamine Receptor: qHTS | D(1A) dopamine receptor (Homo sapiens), P21728 | HEK293 TREx D1 cells, calcium flux, dopamine EC20 potentiation | potentiation, % at 10 µM | hit rate 0.036% among 360,000 | AID 504651, 2011; in the data active means potentiation above about 30%; further: 0% is about no effect
TRHR enhancer – qHTS for Small Molecule Agonists and Allosteric Enhancers of Human TRH Receptor: Primary Screen for Enhancers. hit rate 0.66% among 360,000. AID 493056, 2011. enhancement, % at 2 µM. TRHR cells, fluo-8 calcium fluorescence, EC20 TRH enhancement. Thyrotropin-releasing hormone receptor (Homo sapiens), P34981; in the data active means enhancement above about 30%; further: 0% is about no effect
Target sequence (P34981 whole entry, looked up): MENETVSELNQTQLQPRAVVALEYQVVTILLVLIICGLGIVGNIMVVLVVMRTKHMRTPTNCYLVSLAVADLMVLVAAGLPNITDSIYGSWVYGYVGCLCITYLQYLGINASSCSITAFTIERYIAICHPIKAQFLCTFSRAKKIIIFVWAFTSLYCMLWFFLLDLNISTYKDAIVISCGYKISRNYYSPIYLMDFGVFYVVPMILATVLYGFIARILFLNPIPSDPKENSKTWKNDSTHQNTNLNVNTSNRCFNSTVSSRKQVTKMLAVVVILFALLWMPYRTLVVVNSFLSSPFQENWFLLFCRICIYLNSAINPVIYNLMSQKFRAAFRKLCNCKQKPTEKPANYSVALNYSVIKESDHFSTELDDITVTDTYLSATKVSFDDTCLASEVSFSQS
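Enhancer read-out: after compound pinning and an initial kinetic agonist-mode read, an EC20 of TRH (10 nM final) was injected and fluo-8 calcium signal (Ex 480/Em 530) followed at 1 s/cycle for 100 cycles in TRHR-expressing cells.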
TRHR agonist – qHTS for Small Molecule Agonists and Allosteric Enhancers of Human TRH Receptor: Primary Screen for Agonists; TRHR cells, calcium flux fluo-8, FDSS agonist mode; activation, % at 2 µM; hit rate 0.18% among 360,000; AID 493084, 2011; further: 0% is about no effect
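Fluo-8-loaded TRHR cells; 10 s baseline, compound added, kinetic Ca2+ fluorescence read 1/s, agonist mode.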
Numbers without * were called inactive; . = no result given. Unless noted, no stated cut-off is given here; in the data, active means activation above about 30%; inactive means the rest.

SMILES	D1 ag	D1 antagonist	D1 potentiator	TRHR enhancer	TRHR agonist
CC(C(O)c1ccc(O)cc1)N1CCC(Cc2ccccc2)CC1 (stereo not given)	7	-50*	-3	-5	0
Cc1nn(-c2ccccn2)c2c1C(c1ccsc1)C1=C(CCCC1=O)N2 (stereo not given)	0	-86*	-4	1	-1
COc1ccnc(N=CNOCc2cccc(Cl)c2Cl)c1C#N	0	-58*	-5	-1	-1
CC(CN1CCNCC1)(NS(=O)(=O)c1ccccc1)c1ccccc1 (stereo not given)	0	-35*	-13	3	0
CC(NC(=O)COC(=O)c1cc(NS(=O)(=O)c2ccc(Cl)c([N+](=O)[O-])c2)ccc1O)C1CC2CCC1C2 (stereo not given)	7	-31*	-7	-13	0
Cc1cc(=O)oc2cc(OCc3ccc(C(=O)N4CCN(c5ccc([N+](=O)[O-])cc5)CC4)cc3)ccc12	3	-16	-4	-1	0
COc1cc(C(C)=O)ccc1OCCCN1CCC(Cc2ccccc2)CC1	6	3	-6	-1	0
CN(C1CCS(=O)(=O)C1)S(=O)(=O)c1cccs1 (stereo not given)	1	-5	-4	-2	0
CCCCSCCCNC(=O)C1CCC(CNS(=O)(=O)c2c(C)cc(C)cc2C)CC1 (stereo not given)	12	1	-3	13	1
O=C(Nc1ccccc1)C1=C[C@@H](c2coc3ccccc3c2=O)C[C@@H](OCc2ccc(CO)cc2)O1	-3	-37*	-4	0	0
Cc1ccc(SCC(=O)Nc2ccc(O)c(-c3nc4cc(C)ccc4o3)c2)cc1	-1	-83*	-1	0	0
O=C(CN1CCCCC1)Nc1nc(-c2ccc(Cl)cc2)cs1	1	-53*	-2	-3	0
CCOC(=O)c1ccc(NC(=O)Nc2ccc(Cl)cn2)cc1	0	-33*	2	2	0
COc1ccc(CNC(=S)NC2CCCCC2)cc1	1	12	3	-8	0
O=C(Cc1ccc(NC(=O)N2CCCCc3ccccc32)cc1)NCc1cccc(Br)c1	1	-12	-6	1	0
Cc1cc(N2CCN(c3cccc(C)c3C)CC2)n2cnnc2n1	2	1	-1	22	-1
COc1ccc(S(=O)(=O)N2CCCCCC2)cc1NC(=O)CN1C(=O)NC(C)(c2ccccc2)C1=O (stereo not given)	1	-31*	-5	24	0
CCN1CCN(c2cc(C)c3cc(NC(=O)c4cccnc4Cl)ccc3n2)CC1	0	-11	1	-7	0
N=c1c2c(-c3ccccc3)c(-c3ccccc3)n(Cc3ccco3)c2ncn1Cc1ccco1	38*	5	-3	-1	6
COc1ccc(CNC(=O)CSCc2cnn(-c3ccccc3)c2-n2cccc2)cc1OC	43*	-34*	-4	-1	-2
CC(C)Nc1ccc(-c2nc(-c3ccco3)no2)cc1[N+](=O)[O-]	0	-9	-1	-1	0
COc1cc(NC(=O)COc2cccc(OC)c2)cc(OC)c1	0	-14	-7	-2	0
CCN1CCN(c2ncc3c(n2)CCN(Cc2ccc(Br)s2)C3)CC1	12	0	0	0	0
CCc1ccc(NC(=O)C2CCCN(S(=O)(=O)c3ccc4c(c3)CC(C)N4C(C)=O)C2)cc1 (stereo not given)	1	9	-6	1	0
Cc1ccc2sc(N(Cc3cccnc3)C(=O)CCS(=O)(=O)c3ccccc3)nc2c1C	31*	.	-2	7	-1
SMILES	D1 ag	D1 antagonist	D1 potentiator	TRHR enhancer	TRHR agonist
O=C(CCN1CCC(c2ccccc2)C1)c1cccs1 (stereo not given)	-1	0	-2	-1	-1
Cc1ccc(C)c(Nc2cc(C(=O)NCCCN(C)C3CCCCC3)c3ccccc3n2)c1	54*	-34*	2	1	5
Cc1ccc(CSc2nnc(SCC(=O)N/N=C/c3c(C)nn(-c4ccccc4)c3C)s2)cc1	1	-38*	-1	2	0
CCc1noc(C)c1C(=O)N1CCN(c2cccc(C)c2C)CC1	4	-31*	-6	-1	0
Cc1ccc(CNC(=O)CCC(=O)N2CC(C)Oc3ccc(Cl)cc32)cc1 (stereo not given)	1	5	-5	-5	-1
COCCNCCCCOc1ccc(Br)cc1C	11	-17	-8	-1	0
Cc1noc2ncnc(NCc3cccc(Cl)c3)c12	30	-35*	-6	7	1
CN1/C(=C\C=C2/C(=O)Oc3ccccc3C2=O)C(C)(C)c2ccccc21	545*	89	20	-30	217*
O=C(COc1ccc(Cl)cc1Cl)NCC(=O)N/N=C/c1c[nH]c2ccccc12	0	5	7	35*	0
COc1ccc(C)cc1NC(=O)COC(=O)Cc1ccc(-c2ccccc2)cc1	15	-36*	0	-2	-1
COc1ccccc1NC(=O)NC1(C(=O)NCC2CCCO2)CCCCC1 (stereo not given)	2	-2	-8	14	0
CCC(O)c1nc2ccccc2n1CCc1ccccc1 (stereo not given)	5	0	-4	-1	0
Cn1c2ccccc2c2c(C(=O)N3CCN(c4ccc(F)cc4)CC3)cn(C3CCCCC3)c(=O)c21	10	9	3	4	3
Cc1cccc(C)c1NC(=O)c1cc(S(=O)(=O)N2CCc3ccccc32)cn1C	10	-47*	-16	1	0
COc1cc(OC)cc(C(=O)N2CCC(C(=O)NCCc3ccccc3)CC2)c1	0	3	1	-3	-1
Cc1nc2c(-c3ccccc3)c(C)[nH]n2c(=O)c1Cc1ccc(C(C)C)cc1	1	24	-3	1	0
COc1ccc(C2NC(=O)NC(C)=C2[N+](=O)[O-])cc1 (stereo not given)	-2	-5	-9	3	0
O=C(Cn1nc(C(=O)O)c2ccccc2c1=O)Nc1cc(Cl)ccc1-n1cncn1	0	-26	-7	37*	-1
N#Cc1ccc(NC(=O)C2Cc3ccccc3CN2S(=O)(=O)c2ccc(F)cc2)cc1 (stereo not given)	3	-12	-3	5	1
Cc1ccc(S(=O)(=O)NCCNC(=O)C2CCCNC2=O)cc1 (stereo not given)	5	-46*	-3	3	1
CCOc1ccc(-c2c(C(=O)N/N=C/c3ccsc3)nnn2-c2nonc2N)cc1	38*	33	2	7	0

High-throughput results deposited in PubChem by National Center for Advancing Translational Sciences (NCATS).
